Experimental data from PubChem BioAssay AID1159580 (chemical genetic matrix, 2015).
Screen size: about 5,500 compounds; about 2,000 (36%) were called active. Another 18% or so got no clear call; they are omitted. Cut-off read from the data, not from the text of the source: active = normalized growth mostly below about 0.91 (no sharp cut-off); inconclusive = no clear call, values can overlap the other calls; inactive = mostly above about 0.92. The list shows a part of the results.

Assay: chemical genetic growth profiling, strain panel (AID 1159580);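 note: tested at 20 µM; growth read once vehicle control cultures reached saturation at 30 °C; 1 = growth at the plate median or of vehicle wells; lower values mean less growth of the strain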
Details: growth OD

Measured: normalized growth

CCCCCC(O)C1C(=O)OC(C)C(O)/C=C/C=C/C=C/C=C/C=C(\C)C(O)CC(O)CC(O)CC(O)CC(O)CC(O)CC1O (configuration not stated)
inactive: S. cerevisiae deletion strains, locus YJR075W, strain HOC1, active compounds read low 0.994 | S. cerevisiae deletion strains, locus YKL009W, strain mrt4, active compounds read low 0.999 | S. cerevisiae deletion strains, locus YKL068W, active compounds read low 1.03 | S. cerevisiae deletion strains, locus YKL085W, strain MDH1 (second series), active compounds read low 0.975 | S. cerevisiae deletion strains, locus YKL085W, strain MDH1, active compounds read low 0.975 | S. cerevisiae deletion strains, locus YKL160W, strain elf1, active compounds read low 1.01 | S. cerevisiae deletion strains, locus YKL190W, strain CNB1, active compounds read low 1.01 | S. cerevisiae deletion strains, locus YKR001C, strain vps1, active compounds read low 1.03 | S. cerevisiae deletion strains, locus YKR026C, strain gcn3, active compounds read low 0.966 | S. cerevisiae deletion strains, locus YKR091W, strain srl3, active compounds read low 0.995 | S. cerevisiae deletion strains, locus YLL001W, strain dnm1, active compounds read low 1.01 | S. cerevisiae deletion strains, locus YLL026W, active compounds read low 0.982 | S. cerevisiae deletion strains, locus YLL041C, strain sdh2, active compounds read low 0.994 | S. cerevisiae deletion strains, locus YLR027C, strain aat2, active compounds read low 0.983 | S. cerevisiae deletion strains, locus YLR039C, strain RIC1, active compounds read low 1.08 | S. cerevisiae deletion strains, locus YLR058C, strain SHM2, active compounds read low 1.01 | S. cerevisiae deletion strains, locus YLR102C, strain apc9, active compounds read low 1.02 | S. cerevisiae deletion strains, locus YLR113W, strain HOG1, active compounds read low 0.951 | S. cerevisiae deletion strains, locus YLR221C, strain rsa3, active compounds read low 1 | S. cerevisiae deletion strains, locus YLR258W, strain gsy2, active compounds read low 0.991 | S. cerevisiae deletion strains, locus YLR262C, strain YPT6 (second series), active compounds read low 0.997 | S. cerevisiae deletion strains, locus YLR262C, strain YPT6, active compounds read low 1.09 | S. cerevisiae deletion strains, locus YLR268W, strain sec22, active compounds read low 1.02 | S. cerevisiae deletion strains, locus YLR320W, strain mms22, active compounds read low 0.992 | S. cerevisiae deletion strains, locus YLR330W, strain CHS5, active compounds read low 1.01 | S. cerevisiae deletion strains, locus YLR342W, strain FKS1 (second series), active compounds read low 1.06 | S. cerevisiae deletion strains, locus YLR342W, strain FKS1, active compounds read low 0.983 | S. cerevisiae deletion strains, locus YLR357W, strain rsc2, active compounds read low 0.972 | S. cerevisiae deletion strains, locus YLR370C, strain arc18, active compounds read low 0.982 | S. cerevisiae deletion strains, locus YLR371W, strain rom2, active compounds read low 1.02 | S. cerevisiae deletion strains, locus YLR384C, strain iki3, active compounds read low 0.985 | S. cerevisiae deletion strains, locus YLR418C, strain cdc73, active compounds read low 1.02 | S. cerevisiae deletion strains, locus YML016C, strain PPZ1, active compounds read low 1.01 | S. cerevisiae deletion strains, locus YML032C, strain rad52, active compounds read low 1.04 | S. cerevisiae deletion strains, locus YML120C, strain ndi1, active compounds read low 1 | S. cerevisiae deletion strains, locus YML124C, strain tub3, active compounds read low 1.02 | S. cerevisiae deletion strains, locus YMR058W, strain fet3, active compounds read low 0.997 | S. cerevisiae deletion strains, locus YMR078C, strain ctf18, active compounds read low 1.03 | S. cerevisiae deletion strains, locus YMR125W, strain sto1, active compounds read low 0.959 | S. cerevisiae deletion strains, locus YMR129W, active compounds read low 0.977 | S. cerevisiae deletion strains, locus YMR205C, strain PFK2, active compounds read low 0.955 | S. cerevisiae deletion strains, locus YMR223W, strain ubp8, active compounds read low 1.03 | S. cerevisiae deletion strains, locus YMR231W, strain pep5, active compounds read low 1 | S. cerevisiae deletion strains, locus YMR263W, strain SAP30, active compounds read low 1.01 | S. cerevisiae deletion strains, locus YMR307W, strain GAS1, active compounds read low 1.12 | S. cerevisiae deletion strains, locus YNL067W, strain RPL9B, active compounds read low 1.01 | S. cerevisiae deletion strains, locus YNL071W, strain lat1, active compounds read low 0.996 | S. cerevisiae deletion strains, locus YNL128W, strain TEP1, active compounds read low 0.998 | S. cerevisiae deletion strains, locus YNL153C, strain GIM3, active compounds read low 0.994 | S. cerevisiae deletion strains, locus YNL183C, strain NPR1, active compounds read low 0.928 | S. cerevisiae deletion strains, locus YNL209W, strain ssb2, active compounds read low 0.997 | S. cerevisiae deletion strains, locus YNL233W, strain BNI4, active compounds read low 1 | S. cerevisiae deletion strains, locus YNL248C, strain rpa49, active compounds read low 1.01 | S. cerevisiae deletion strains, locus YNL250W, strain rad50, active compounds read low 1 | S. cerevisiae deletion strains, locus YNL271C, strain bni1, active compounds read low 1.02 | S. cerevisiae deletion strains, locus YNL298W, strain CLA4, active compounds read low 1.02 | S. cerevisiae deletion strains, locus YNL307C, strain MCK1, active compounds read low 1.06 | S. cerevisiae deletion strains, locus YNL322C, strain KRE1 (second series), active compounds read low 0.989 | S. cerevisiae deletion strains, locus YNL322C, strain KRE1, active compounds read low 1.01 | S. cerevisiae deletion strains, locus YNR049C, strain mso1, active compounds read low 0.984 | S. cerevisiae deletion strains, locus YNR052C, strain pop2, active compounds read low 1.02 | S. cerevisiae deletion strains, locus YOL006C, strain TOP1, active compounds read low 1.01 | S. cerevisiae deletion strains, locus YOL012C, strain htz1 1.12 | S. cerevisiae deletion strains, locus YOL147C, strain pex11, active compounds read low 1.02 | S. cerevisiae deletion strains, locus YOR001W, strain rrp6, active compounds read low 1 | S. cerevisiae deletion strains, locus YOR061W, strain CKA2, active compounds read low 1.01 | S. cerevisiae deletion strains, locus YOR069W, strain VPS5, active compounds read low 0.999 | S. cerevisiae deletion strains, locus YOR070C, strain gyp1, active compounds read low 0.989 | S. cerevisiae deletion strains, locus YOR080W, strain dia2, active compounds read low 0.976 | S. cerevisiae deletion strains, locus YOR083W, strain WHI5, active compounds read low 1.01 | S. cerevisiae deletion strains, locus YOR106W, strain vam3, active compounds read low 1.01 | S. cerevisiae deletion strains, locus YOR136W, strain idh2, active compounds read low 1.03 | S. cerevisiae deletion strains, locus YOR144C, strain elg1, active compounds read low 1.03 | S. cerevisiae deletion strains, locus YOR184W, strain ser1, active compounds read low 1.06 | S. cerevisiae deletion strains, locus YOR231W, strain MKK1, active compounds read low 0.954 | S. cerevisiae deletion strains, locus YOR265W, strain rbl2, active compounds read low 0.995 | S. cerevisiae deletion strains, locus YOR270C, strain vph1, active compounds read low 1.01 | S. cerevisiae deletion strains, locus YOR290C, strain snf2, active compounds read low 0.995 | S. cerevisiae deletion strains, locus YOR316C, strain cot1, active compounds read low 1.02 | S. cerevisiae deletion strains, locus YPL051W, strain arl3, active compounds read low 0.996 | S. cerevisiae deletion strains, locus YPL055C, strain LGE1, active compounds read low 1.01 | S. cerevisiae deletion strains, locus YPL078C, strain atp4, active compounds read low 1.01 | S. cerevisiae deletion strains, locus YPL106C, strain sse1, active compounds read low 0.987 | S. cerevisiae deletion strains, locus YPL240C, strain hsp82, active compounds read low 1.02 | S. cerevisiae deletion strains, locus YPL241C, strain CIN2, active compounds read low 1.01 | S. cerevisiae deletion strains, locus YPL256C, strain CLN2, active compounds read low 0.975 | S. cerevisiae deletion strains, locus YPR119W, strain clb2, active compounds read low 1.02 | S. cerevisiae deletion strains, locus YPR141C, strain kar3, active compounds read low 1.03 | S. cerevisiae deletion strains, locus YPR163C, strain tif3, active compounds read low 1.02 | S. cerevisiae deletion strains, locus YPR167C, strain met16, active compounds read low 1.02 | S. cerevisiae deletion strains, strain wtn01, active compounds read low 1.01 | S. cerevisiae strains, strain wild type, active compounds read low 1.01
